In assay [1] the target is Mast/stem cell growth factor receptor Kit (Homo sapiens) (UniProt P10721). Conditions: at 1 µM.
The test system of assay [2] is Mast/stem cell growth factor receptor Kit (Homo sapiens), P10721 [D816V]. To be noted: at 0.1 µM.
The test system is the same in assay [3]. To be noted: at 1 µM.
The subject of assay [4] is Mast/stem cell growth factor receptor Kit (Homo sapiens), P10721 [T670I]. To be noted: at 0.1 µM.
Assay [5] shares this test system. Conditions: at 1 µM.
Assay [6] concerns Mast/stem cell growth factor receptor Kit (Homo sapiens), P10721 [V560G]. Conditions: at 0.1 µM.
Mast/stem cell growth factor receptor Kit (Homo sapiens), P10721 [V560G], sequence (P10721 whole entry V560G): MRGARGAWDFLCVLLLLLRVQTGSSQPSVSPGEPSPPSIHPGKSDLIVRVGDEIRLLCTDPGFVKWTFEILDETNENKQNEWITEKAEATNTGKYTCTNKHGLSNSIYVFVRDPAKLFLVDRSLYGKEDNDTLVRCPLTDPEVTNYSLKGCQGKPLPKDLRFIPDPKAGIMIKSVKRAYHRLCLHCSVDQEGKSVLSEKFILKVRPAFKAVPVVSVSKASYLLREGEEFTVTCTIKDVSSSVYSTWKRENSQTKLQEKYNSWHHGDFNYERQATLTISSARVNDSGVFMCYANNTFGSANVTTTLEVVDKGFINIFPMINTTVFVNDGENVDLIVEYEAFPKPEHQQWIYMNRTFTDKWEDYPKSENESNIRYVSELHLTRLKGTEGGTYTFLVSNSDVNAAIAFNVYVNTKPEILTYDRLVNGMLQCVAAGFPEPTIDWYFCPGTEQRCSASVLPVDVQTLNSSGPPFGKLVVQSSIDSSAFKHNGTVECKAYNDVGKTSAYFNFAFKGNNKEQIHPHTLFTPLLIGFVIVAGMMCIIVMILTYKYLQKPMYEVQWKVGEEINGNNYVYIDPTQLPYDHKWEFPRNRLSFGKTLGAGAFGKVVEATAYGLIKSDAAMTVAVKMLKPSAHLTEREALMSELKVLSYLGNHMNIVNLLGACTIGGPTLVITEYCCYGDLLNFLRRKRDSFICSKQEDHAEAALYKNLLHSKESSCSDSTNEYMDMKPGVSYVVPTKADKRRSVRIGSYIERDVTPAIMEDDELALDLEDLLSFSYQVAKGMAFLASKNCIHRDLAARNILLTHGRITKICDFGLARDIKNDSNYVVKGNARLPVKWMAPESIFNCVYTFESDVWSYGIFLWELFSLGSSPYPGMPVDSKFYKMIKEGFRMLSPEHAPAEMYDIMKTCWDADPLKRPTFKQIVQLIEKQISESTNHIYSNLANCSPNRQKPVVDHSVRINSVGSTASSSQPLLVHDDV
The test system is the same in assay [7]. To be noted: at 1 µM.
Assay [8] has as its target Tyrosine-protein kinase Lck (Homo sapiens) (UniProt P06239). Conditions: at 0.1 µM.
For assay [9] the target is unchanged. To be noted: at 1 µM.
The target of assay [10] is Leukocyte tyrosine kinase receptor (Homo sapiens) (UniProt P29376). To be noted: at 0.1 µM.
Leukocyte tyrosine kinase receptor (Homo sapiens), sequence (P29376 whole entry): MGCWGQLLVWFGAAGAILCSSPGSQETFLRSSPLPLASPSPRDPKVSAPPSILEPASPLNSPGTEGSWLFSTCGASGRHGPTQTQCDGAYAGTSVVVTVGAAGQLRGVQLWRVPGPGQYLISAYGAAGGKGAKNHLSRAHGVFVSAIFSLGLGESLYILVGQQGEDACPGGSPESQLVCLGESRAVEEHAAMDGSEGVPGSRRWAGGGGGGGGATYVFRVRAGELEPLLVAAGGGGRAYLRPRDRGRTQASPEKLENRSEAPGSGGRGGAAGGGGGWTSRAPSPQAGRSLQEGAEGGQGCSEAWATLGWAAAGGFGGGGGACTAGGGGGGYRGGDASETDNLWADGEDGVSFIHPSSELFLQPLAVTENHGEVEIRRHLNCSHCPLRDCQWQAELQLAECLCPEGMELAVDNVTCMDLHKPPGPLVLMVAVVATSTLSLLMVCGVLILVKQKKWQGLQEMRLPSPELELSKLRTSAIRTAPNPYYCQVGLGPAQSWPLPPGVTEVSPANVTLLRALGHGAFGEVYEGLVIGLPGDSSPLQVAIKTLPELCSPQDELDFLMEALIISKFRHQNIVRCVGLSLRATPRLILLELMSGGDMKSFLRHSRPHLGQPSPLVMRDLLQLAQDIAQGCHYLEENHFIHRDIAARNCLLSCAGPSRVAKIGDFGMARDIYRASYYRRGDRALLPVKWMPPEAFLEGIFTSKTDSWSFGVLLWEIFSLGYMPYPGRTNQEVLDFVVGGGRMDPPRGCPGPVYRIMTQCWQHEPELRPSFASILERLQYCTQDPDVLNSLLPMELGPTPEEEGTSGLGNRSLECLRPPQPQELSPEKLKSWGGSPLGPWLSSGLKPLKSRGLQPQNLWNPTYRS
The target is the same in assay [11]. To be noted: at 1 µM.
Assay [12] deals with Tyrosine-protein kinase Lyn (Homo sapiens) (UniProt P07948). Conditions: at 0.1 µM.
Tyrosine-protein kinase Lyn (Homo sapiens), sequence (P07948 2-512 limits assumed): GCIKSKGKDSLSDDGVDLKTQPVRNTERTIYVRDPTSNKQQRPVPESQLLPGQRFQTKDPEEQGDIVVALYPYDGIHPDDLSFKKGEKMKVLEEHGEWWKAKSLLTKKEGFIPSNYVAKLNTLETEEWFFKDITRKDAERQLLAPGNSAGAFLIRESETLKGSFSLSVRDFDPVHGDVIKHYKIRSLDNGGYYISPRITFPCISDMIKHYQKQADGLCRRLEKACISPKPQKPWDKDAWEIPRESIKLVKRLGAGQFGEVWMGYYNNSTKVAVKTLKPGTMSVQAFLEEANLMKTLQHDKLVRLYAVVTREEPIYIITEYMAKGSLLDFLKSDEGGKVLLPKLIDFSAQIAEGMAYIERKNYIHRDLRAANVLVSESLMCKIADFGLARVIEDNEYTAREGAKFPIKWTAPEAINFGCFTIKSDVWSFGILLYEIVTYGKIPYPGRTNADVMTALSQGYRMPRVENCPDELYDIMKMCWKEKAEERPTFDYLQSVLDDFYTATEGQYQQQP
The target is the same in assay [13]. Conditions: at 1 µM.
Assay [14] shares this target. Conditions: at 0.1 µM. The source holds these as a separate data set.
Assay [15] has the same target. To be noted: at 1 µM. This is another data set of the same source.
The target of assay [16] is T1, Tyrosine-protein kinase Mer (Homo sapiens) (UniProt Q12866).
T1 sequence (whole entry): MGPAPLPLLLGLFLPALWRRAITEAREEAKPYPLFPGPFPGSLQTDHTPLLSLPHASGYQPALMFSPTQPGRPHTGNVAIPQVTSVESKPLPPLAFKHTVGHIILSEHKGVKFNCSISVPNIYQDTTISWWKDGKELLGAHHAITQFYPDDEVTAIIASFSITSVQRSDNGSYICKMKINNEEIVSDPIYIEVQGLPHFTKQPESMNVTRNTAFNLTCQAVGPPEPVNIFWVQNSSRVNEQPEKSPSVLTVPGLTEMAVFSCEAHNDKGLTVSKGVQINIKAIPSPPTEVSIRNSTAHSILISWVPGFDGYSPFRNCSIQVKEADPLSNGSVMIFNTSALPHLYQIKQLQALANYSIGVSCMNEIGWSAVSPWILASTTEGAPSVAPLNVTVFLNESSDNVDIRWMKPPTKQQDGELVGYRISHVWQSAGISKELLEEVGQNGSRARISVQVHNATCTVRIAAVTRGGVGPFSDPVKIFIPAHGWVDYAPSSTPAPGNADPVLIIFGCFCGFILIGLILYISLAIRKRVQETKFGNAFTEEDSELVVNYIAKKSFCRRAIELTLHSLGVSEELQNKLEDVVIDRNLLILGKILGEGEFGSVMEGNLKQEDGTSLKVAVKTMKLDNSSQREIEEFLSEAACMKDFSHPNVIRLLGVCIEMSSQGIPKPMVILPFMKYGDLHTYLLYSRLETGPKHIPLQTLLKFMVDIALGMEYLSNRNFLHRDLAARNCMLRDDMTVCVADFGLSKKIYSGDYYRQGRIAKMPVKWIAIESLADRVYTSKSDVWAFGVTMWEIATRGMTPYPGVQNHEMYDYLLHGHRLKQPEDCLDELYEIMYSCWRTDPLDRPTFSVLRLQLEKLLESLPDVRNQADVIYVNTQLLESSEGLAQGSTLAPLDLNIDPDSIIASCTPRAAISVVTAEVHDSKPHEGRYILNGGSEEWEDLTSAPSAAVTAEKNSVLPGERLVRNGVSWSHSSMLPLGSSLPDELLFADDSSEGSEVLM
Conditions: at 0.1 µM.

Assay [17] deals with T1, Tyrosine-protein kinase Mer (Homo sapiens). Conditions: at 1 µM.
The target in assay [18] is Hepatocyte growth factor receptor (Homo sapiens) (UniProt P08581). Conditions: at 0.1 µM.
Hepatocyte growth factor receptor (Homo sapiens), sequence (P08581 whole entry): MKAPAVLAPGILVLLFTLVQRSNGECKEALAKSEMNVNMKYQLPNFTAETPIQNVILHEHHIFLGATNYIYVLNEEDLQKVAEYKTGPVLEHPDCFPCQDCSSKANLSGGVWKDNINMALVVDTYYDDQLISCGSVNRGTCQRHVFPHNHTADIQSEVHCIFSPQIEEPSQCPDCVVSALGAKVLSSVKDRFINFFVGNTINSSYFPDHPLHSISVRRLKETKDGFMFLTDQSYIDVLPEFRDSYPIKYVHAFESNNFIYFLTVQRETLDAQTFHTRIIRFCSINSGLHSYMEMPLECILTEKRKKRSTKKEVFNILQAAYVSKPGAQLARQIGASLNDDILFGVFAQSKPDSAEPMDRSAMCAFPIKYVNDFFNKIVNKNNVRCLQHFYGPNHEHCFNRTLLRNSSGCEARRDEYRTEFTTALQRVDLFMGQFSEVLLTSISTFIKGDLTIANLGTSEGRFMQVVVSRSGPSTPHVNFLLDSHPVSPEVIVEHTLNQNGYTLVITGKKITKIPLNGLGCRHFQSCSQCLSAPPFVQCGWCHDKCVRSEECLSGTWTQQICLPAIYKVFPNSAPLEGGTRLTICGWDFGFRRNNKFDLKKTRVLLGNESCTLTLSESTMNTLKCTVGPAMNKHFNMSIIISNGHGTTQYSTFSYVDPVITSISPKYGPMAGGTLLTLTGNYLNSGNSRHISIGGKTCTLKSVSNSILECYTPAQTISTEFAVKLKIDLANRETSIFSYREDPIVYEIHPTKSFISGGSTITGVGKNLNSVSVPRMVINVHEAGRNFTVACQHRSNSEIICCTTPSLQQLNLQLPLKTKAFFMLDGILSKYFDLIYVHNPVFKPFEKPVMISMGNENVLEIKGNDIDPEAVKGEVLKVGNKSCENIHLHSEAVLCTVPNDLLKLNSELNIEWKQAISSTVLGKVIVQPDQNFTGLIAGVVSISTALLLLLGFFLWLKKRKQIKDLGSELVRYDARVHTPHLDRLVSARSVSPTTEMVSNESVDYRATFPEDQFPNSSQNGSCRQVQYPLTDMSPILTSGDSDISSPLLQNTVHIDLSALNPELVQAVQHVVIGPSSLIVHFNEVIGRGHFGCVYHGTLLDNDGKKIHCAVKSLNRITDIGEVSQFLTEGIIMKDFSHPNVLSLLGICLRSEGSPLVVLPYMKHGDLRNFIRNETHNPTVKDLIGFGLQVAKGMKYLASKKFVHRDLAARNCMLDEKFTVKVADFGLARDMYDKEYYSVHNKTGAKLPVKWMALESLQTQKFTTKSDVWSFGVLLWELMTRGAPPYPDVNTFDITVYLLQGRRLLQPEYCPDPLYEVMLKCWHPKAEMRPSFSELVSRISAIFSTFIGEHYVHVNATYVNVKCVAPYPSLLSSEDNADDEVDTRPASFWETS
The target is the same in assay [19]. To be noted: at 1 µM.
For assay [20], the target named is T2, Muscle, skeletal receptor tyrosine-protein kinase (Homo sapiens) (UniProt O15146).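 Also: values are mean inhibition of MuSK from the GSK PKIS kinase screening panel.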
T2 sequence (whole entry): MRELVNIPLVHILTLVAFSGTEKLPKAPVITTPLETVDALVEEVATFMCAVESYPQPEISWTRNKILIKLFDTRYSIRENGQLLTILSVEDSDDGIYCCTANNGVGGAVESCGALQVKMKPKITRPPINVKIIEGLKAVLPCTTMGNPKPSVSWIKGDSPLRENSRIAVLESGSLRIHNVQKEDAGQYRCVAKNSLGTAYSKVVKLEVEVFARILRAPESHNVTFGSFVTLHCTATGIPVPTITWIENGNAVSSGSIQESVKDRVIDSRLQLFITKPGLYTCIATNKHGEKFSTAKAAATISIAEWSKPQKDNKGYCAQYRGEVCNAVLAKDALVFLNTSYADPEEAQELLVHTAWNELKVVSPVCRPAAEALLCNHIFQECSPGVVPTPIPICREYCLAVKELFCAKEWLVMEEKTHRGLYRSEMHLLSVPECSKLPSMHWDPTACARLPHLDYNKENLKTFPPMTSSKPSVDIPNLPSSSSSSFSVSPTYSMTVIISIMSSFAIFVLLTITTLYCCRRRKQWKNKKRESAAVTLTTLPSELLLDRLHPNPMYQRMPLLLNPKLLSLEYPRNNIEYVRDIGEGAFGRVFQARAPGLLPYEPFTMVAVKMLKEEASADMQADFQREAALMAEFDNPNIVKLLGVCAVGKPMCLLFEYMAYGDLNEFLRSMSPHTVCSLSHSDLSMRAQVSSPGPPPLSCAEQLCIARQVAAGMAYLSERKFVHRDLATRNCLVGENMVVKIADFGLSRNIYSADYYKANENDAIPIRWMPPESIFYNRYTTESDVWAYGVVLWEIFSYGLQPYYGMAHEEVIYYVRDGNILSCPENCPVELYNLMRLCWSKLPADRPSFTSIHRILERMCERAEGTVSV
Conditions: at 0.1 µM.

Experimental findings from ChEMBL document CHEMBL1961873, “Compounds: GSK PKIS; Assays: Nanosyn kinase panel” (2012) are described below.

Mast/stem cell growth factor receptor Kit (Homo sapiens), P10721 [D816V], sequence (P10721 whole entry D816V): as the sequence (P10721 whole entry V560G) above, with G560V, D816V counted along it
Tyrosine-protein kinase Lck (Homo sapiens), sequence (P06239 2-509 limits assumed): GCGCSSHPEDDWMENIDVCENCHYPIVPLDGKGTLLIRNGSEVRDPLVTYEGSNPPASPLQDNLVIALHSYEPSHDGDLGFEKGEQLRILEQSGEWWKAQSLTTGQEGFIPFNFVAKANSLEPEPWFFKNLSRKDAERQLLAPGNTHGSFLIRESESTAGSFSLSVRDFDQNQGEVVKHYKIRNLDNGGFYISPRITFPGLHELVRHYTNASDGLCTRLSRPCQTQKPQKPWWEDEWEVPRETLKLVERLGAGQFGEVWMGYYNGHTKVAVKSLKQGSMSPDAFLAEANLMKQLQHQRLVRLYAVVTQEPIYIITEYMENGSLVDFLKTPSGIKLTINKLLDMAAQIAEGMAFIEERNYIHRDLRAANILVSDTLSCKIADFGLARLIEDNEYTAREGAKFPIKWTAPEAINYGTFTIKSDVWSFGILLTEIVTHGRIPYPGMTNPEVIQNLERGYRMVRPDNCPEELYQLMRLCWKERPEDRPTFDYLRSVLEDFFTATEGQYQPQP
Mast/stem cell growth factor receptor Kit (Homo sapiens), P10721 [T670I], sequence (P10721 whole entry T670I): as the sequence (P10721 whole entry V560G) above, with G560V, T670I counted along it
Mast/stem cell growth factor receptor Kit (Homo sapiens), sequence (P10721 whole entry): as the sequence (P10721 whole entry V560G) above, with G560V counted along it

As to `NC(=O)c1ccc(Oc2nccc(-c3c(-c4ccc(F)cc4)ncn3C3CCNCC3)n2)cc1`, the inhibition is 6.05% in assay [1]; 4.42% in [2]; 4.25% in [3]; 1.23% in assay [4]; 1.77% in assay [5]; -1.86% in assay [6]. The inhibition came to 0.03% in assay [7]; 5.07% in assay [8]; 4.88% in [9]; 4.02% in assay [10]; 4.14% in assay [11]; 4.17% in [12]. Also, the inhibition is 5.34% in [13]; 1.86% in [14]; 4.92% in assay [15]; 3.18% in assay [16]; 6.79% in [17]; 13.2% in assay [18]. Further, the inhibition stood at 8.14% in [19] and 3.97% in assay [20].
As for `CN(c1ccc(NC(=O)Nc2c(Cl)cccc2Cl)cc1)c1ccnc(Nc2cccc(CS(C)(=O)=O)c2)n1`, the inhibition in assay [1] was 95.9%; in assay [2], -0.59%; in assay [3], 2.33%; in assay [4], 12.3%; in assay [5], 35.9%; in assay [6] it was 71.3%. Also, the inhibition in assay [7] worked out at 81.5%; in assay [8], 45.5%; in [9], 61.2%; in assay [10] it was 0.54%; in assay [11], 1.45%; in [12] it was 29.7%. Further, the inhibition in [13] worked out at 64.8%; in assay [14], 27.1%; in assay [15] it was 60.9%; in [16], 14.6%; in assay [17] it was 29.6%; in assay [18] it was 80.8%. Besides, the inhibition came out at 85% in assay [19] and 72.8% in assay [20].
`COc1cc(Nc2ncc3c(C)nc(-c4cccc(C(F)(F)F)c4)n3n2)cc(OC)c1OC`: the inhibition in assay [1] is 44.8%; in assay [2], 4.72%; in assay [3], 5.97%; in assay [4] it was 1.57%; in [5], 7.22%; in [6], -0.27%. In addition, the inhibition in assay [7] is 7.67%; in assay [8] it was 3.24%; in assay [9], 20.1%; in assay [10], 4.18%; in [11], 4.56%; in assay [12], 8.46%. Further, the inhibition was found to be 27.6% in assay [13]; 5.92% in assay [14]; 21.9% in [15]; 1.71% in assay [16]; 4.47% in assay [17]; 8.25% in [18]. The results for the inhibition in assay [19] and in assay [20] were 9.19% and 3.85%, respectively.
On to `CN1CCN(CCCNc2nc3ccc(Oc4ccc(NC(=O)Nc5cc(C(F)(F)F)ccc5F)cc4)cc3[nH]2)CC1`, for which the inhibition in assay [1] is 91.9%; in assay [2], -2.19%; in assay [3], 0.02%; in assay [4] it was 11.5%; in assay [5], 70.1%; in [6] it was 31.6%. Further, the inhibition in [7] was 76.6%; in [8] it was -1.91%; in [9] it was 7.95%; in [10], -0.24%; in [11], -0.03%; in [12] it was 1.76%. Further, the inhibition in assay [13] was determined as 13.2%; in [14], 0.61%; in assay [15], 9.37%; in assay [16] it was 2.04%; in assay [17] it was 6.67%; in assay [18], 5.66%. For the same compound, the inhibition in assay [19] was 8.95%; in assay [20] it was 15%.
Regarding `CCC(=O)Nc1ccc(C)c(-c2ccc(C(=O)NCC3CC3)cc2)c1`, the inhibition is 4.74% in assay [1]; -1.54% in [2]; 5.31% in assay [3]; 2.5% in [4]; 3.87% in assay [5]; -0.17% in assay [6]. The inhibition in assay [7] was -1.72%; in assay [8] it was 2.57%; in [9], 5.27%; in assay [10], 4.98%; in assay [11] it was 3.92%; in [12], 4.52%. The inhibition in assay [13] worked out at 5.05%; in [14], 1.69%; in assay [15], 2.75%; in [16], 2.88%; in [17], 4.95%; in [18], 6.02%. The inhibition in [19] is 4.29%; in assay [20] it was 1.96%.

As usually defined, the inhibition is the drop in the measured response relative to a control, in per cent.
